{"source": "PubChem BioAssay (NCATS)", "note": "Values joined by “and” are separate entries in the source; they are usually repeats but may differ in a detail not shown here. Equal values may be shown once. Results filed as inconclusive are left out. Active and inactive are the calls of the source. Unless noted, calls come from the whole dose curve; as a rule, active = well fitted curve in the direction sought with a large enough effect; inconclusive = small, poorly fitted or top-dose-only effect, or another doubt; inactive = no such curve, though single readings can be large; an effect the other way counts as inactive or inconclusive. % is set by controls: 0 for no effect and ±100 for the full control effect; potency is the fitted concentration of half-maximal effect.", "data": [{"target": "Cytochrome P450 2C9 (Homo sapiens) (UniProt P11712)", "sequence (P11712 whole entry, looked up)": "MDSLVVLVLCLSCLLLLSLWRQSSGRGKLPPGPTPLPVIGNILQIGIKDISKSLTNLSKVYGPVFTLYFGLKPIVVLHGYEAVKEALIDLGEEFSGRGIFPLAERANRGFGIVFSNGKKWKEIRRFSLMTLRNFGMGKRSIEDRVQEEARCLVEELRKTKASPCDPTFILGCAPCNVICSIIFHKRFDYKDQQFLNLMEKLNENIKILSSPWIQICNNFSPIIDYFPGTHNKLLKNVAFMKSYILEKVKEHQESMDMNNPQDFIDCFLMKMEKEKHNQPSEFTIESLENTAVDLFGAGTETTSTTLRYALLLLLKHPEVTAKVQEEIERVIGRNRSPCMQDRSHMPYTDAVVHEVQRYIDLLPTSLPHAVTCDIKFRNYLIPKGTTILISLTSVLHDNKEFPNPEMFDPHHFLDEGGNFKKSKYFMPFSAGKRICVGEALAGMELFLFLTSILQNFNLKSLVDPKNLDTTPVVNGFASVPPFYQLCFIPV", "test": "Cytochrome P450 family 2 subfamily C member 9 (CYP2C9) small molecule antagonists: luciferase biochemical (cell-free) qHTS assay (AID 1645842; active = well fitted curve in the direction sought with a large enough effect in the repeat runs; an effect the other way counts as inactive or inconclusive; note: nearly all actives have a fitted effect of over 55% in size)", "conditions": "P450-Glo CYP2C9 enzyme assay, luciferin luminescence; series mostly up to 57.4 µM", "method_in_brief": "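Luminescence, after 20 min with luciferin detection reagent, reflected CYP2C9 turnover during a 1 h NADPH-driven reaction at 37C. Enzyme-substrate mix contained 0.4% bovine serum albumin and was preincubated with compound 10 min at room temperature.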", "values": [{"smiles": "CCOc1cc(C(=O)N2CCC(N3CCN(C)CC3)CC2)ccc1Nc1ncc2c(n1)N(C1CCCC1)c1ccccc1C(=O)N2C", "Potency": "inactive"}, {"smiles": "CCN(CC)CCN(Cc1ccc(-c2ccc(C(F)(F)F)cc2)cc1)C(=O)Cn1c(SCc2ccc(F)cc2)nc(=O)c2c1CCC2", "Potency": "23.9 µM (active)"}, {"smiles": "CNC(=O)c1ccccc1Nc1cc(Nc2ccc(N3CCOCC3)cc2OC)ncc1C(F)(F)F", "Potency": "4.25 µM (active)"}, {"smiles": "COc1cc(N2CCC(N3CCN(C)CC3)CC2)ccc1Nc1ncc(Cl)c(-c2c[nH]c3ccccc23)n1", "Potency": "19 µM (active)"}, {"smiles": "c1cc(Nc2cc(C3CC3)[nH]n2)nc(Nc2ccc3nc[nH]c3c2)n1", "Potency": "9.52 µM (active)"}]}, {"test_system": "not listed separately", "test": "Primary qHTS for inhibitors of nuclear receptor binding SET domain protein 2 (NSD2) in an isogenic RCH-ACV NSD2 p.E1099K mutant (9B) (AID 1645876); note: nearly all actives have a fitted effect of over 70% in size", "conditions": "RCH-ACV NSD2 E1099K (9B) viability, CellTiter-Glo, 72 h; series mostly up to 44.9 µM", "values": [{"smiles": "COC(=O)C12CCC(C)C(C)C1C1=CCC3C4(C)CCC(OC(C)=O)C(C)(C)C4CCC3(C)C1(C)CC2", "note": "(stereo not given)", "Potency": "inactive"}, {"smiles": "CCOc1cc(C(=O)N2CCC(N3CCN(C)CC3)CC2)ccc1Nc1ncc2c(n1)N(C1CCCC1)c1ccccc1C(=O)N2C", "Potency": "1.15 µM (active) and 1.86 µM (active)"}, {"smiles": "O=C(O)/C=C/c1ccc(-c2ccc(O)c(C34CC5CC(CC(C5)C3)C4)c2)cc1", "Potency": "325 nM (active)"}, {"smiles": "CCc1c(-c2ccccc2)c(-c2ccccc2)nn1-c1ccccc1-c1cccc(OCC(=O)O)c1", "Potency": "inactive"}, {"smiles": "CC1(C)CC[C@]2(C(=O)O)[C@H](O)C[C@]3(C)C(=CCC4[C@@]5(C)CC[C@H](O[C@@H]6O[C@H](CO[C@@H]7OC[C@H](O)[C@H](O)[C@H]7O[C@@H]7OC[C@@H](O)[C@H](O)[C@H]7O)[C@@H](O)[C@H](O)[C@H]6O[C@@H]6O[C@H](CO)[C@@H](O)[C@H](O)[C@H]6O)C(C)(C)C5CC[C@]43C)[C@@H]2C1", "note": "(stereo not given in full)", "activity change, negative = viability loss": "-4.67% [at 9.23 µM] (inactive)"}]}]}
